EPAC1 ag – EPAC1 (human) agonism | O95398 | actives 0.073% (n = 360,000) | EPAC1 agonist qHTS, biochemical assay; response scale: 100% = response to 6.5 mM cAMP | Potency, µM (titrated, usually from 154 µM), without a hit: at the highest dose activation, hits mostly activators | AID 720707; also: potency is read from the fitted curve at half-maximal effect; nearly all actives have a fitted effect of over 60% in size
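Read-out is the fluorescence drop as BODIPY-GDP leaves Rap1B (480 nm excitation, 540 nm emission), recorded every 5 minutes over 30 minutes. Reactions held 100 nM EPAC1, 250 nM Rap1B–BODIPY-GDP and 50 uM GDP, with 6.5 mM cAMP setting full activation.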
USP1 inh – inhibitors of human USP1/UAF1 deubiquitinase. O94782. recombinant USP1/UAF1, Ub-Rhodamine cleavage fluorescence. Potency, µM (titrated, usually from 57.1 µM), for the others: at the highest dose activity change, negative = inhibition, most hits filed as inhibitors. actives 0.23% (n = 390,000). AID 743255; also: potency is read from the fitted curve at half-maximal effect; % is scaled to controls: 0 for no effect and ±100 for the full control effect; nearly all actives have a fitted effect of over 60% in size
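In this screen, compounds sit with the deubiquitinase complex (1nM) for 15 min at room temperature before Ub-Rho is added at 150nM final. Fluorescence rise is then followed for 6 reads every 60 seconds.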
EPAC2 antagonist – antagonists of human EPAC2 | actives 0.18% (n = 360,000) | Q8WZA2 | Potency, µM (top dose mostly 114 µM), for the others: top-dose activity, negative = inhibition, usual class: inhibitors | EPAC2 GEF exchange of Rap1B-BODIPY-GDP, fluorescence | AID 720708; also: potency is read from the fitted curve at half-maximal effect; % is scaled to controls: 0 for no effect and ±100 for the full control effect; nearly all actives have a fitted effect of over 45% in size
Target sequence (Q8WZA2 whole entry, looked up): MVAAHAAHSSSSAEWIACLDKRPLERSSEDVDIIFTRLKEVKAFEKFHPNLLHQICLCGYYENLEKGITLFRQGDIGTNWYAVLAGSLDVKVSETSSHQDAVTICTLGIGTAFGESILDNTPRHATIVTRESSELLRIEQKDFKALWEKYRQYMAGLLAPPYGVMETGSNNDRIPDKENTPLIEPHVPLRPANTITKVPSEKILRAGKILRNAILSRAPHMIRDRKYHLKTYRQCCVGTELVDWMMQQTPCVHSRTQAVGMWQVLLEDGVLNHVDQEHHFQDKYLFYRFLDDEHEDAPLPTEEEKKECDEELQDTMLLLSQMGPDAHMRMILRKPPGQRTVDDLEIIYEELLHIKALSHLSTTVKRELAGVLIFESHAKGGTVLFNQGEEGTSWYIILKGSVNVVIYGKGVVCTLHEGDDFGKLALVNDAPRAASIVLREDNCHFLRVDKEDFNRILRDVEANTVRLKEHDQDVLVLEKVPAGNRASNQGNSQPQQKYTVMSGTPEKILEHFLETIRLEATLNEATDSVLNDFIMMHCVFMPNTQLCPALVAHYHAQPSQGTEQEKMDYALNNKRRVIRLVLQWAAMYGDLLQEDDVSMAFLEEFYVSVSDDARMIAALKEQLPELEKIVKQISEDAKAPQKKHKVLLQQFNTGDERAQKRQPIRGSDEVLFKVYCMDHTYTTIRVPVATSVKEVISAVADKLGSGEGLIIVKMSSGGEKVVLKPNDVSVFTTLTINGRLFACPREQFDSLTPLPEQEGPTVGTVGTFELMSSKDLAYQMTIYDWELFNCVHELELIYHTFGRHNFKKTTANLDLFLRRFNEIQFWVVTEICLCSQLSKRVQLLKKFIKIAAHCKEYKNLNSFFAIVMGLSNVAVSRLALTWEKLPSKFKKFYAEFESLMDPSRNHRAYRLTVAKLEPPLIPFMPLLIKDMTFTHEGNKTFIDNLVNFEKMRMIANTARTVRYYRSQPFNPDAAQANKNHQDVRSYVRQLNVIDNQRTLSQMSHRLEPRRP
LDHA block – blocks human lactate dehydrogenase A; P00338; purified LDHA, NADH/diaphorase-resazurin fluorescence; hits give low values; activity change, % (values are at about 110 or 230 µM); actives 0.15% (n = 480,000); in the data active = activity change below about -30%; inconclusive = mostly about -25% to -30%;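 also: plate controls were DMSO wells for no effect and wells without enzyme for full effect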
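Resorufin fluorescence (ex540/em590), read at 0 and 20 min after diaphorase/resazurin addition, reports the NADH left after a 5 min room-temperature reaction of 2 nM human LDH5 with 0.06 mM NADH and 0.2 mM pyruvate.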
EPAC1 antagonist – blocks human EPAC1 exchange factor; O95398; EPAC1 GEF assay, Rap1b-BODIPY-GDP exchange fluorescence; Potency, µM (titrated, usually from 115 µM), without a hit: at the highest dose activity change, negative = inhibition, usual class: inhibitors; actives 0.14% (n = 360,000); AID 720709;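 also: potency is read from the fitted curve at half-maximal effect; plate controls were vehicle for no effect and positive control for full effect; nearly all actives have a fitted effect of over 50% in size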
EPAC2 ag – EPAC2 (human) agonism | actives 0.079% (n = 360,000) | EPAC2 activation, biochemical qHTS; response scale: 100% = 6.5 mM cAMP response | Potency, µM (doses to about 154 µM), for the others: at the highest dose activation, usual class: activators; also: potency is read from the fitted curve at half-maximal effect; nearly all actives have a fitted effect of over 50% in size
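qHTS, titration series. 100 nM EPAC2 / 250 nM Rap1B-BODIPY-GDP / 50 uM GDP; RT; ex 480/em 540 nm, 5-min reads to 30 min. Norm. to 6.5 mM cAMP = activation.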
* = called active by the depositor; ? = inconclusive; . = no result given; + = active, no number. Shown are actives, neighbours in structure and some others; about 0.56% of the full set was active somewhere. Unless noted, calls follow the shape of the dose curve; as a rule, active = well fitted curve in the direction sought with a large enough effect; inconclusive = small, poorly fitted or top-dose-only effect, or another doubt; inactive = no such curve, though single readings can be large; an effect the other way counts as inactive or inconclusive.

SMILES	EPAC1 ag	USP1 inh	EPAC2 antagonist	LDHA block	EPAC1 antagonist	EPAC2 ag
O=C(O)c1ccc(NS(=O)(=O)c2ccc3c(c2)C(=O)c2ccccc2C3=O)cc1	-3%	-17%	-12%	30	?	4%
O=C(CSc1nc2nc(-c3cccs3)cc(C(F)(F)F)c2c(=O)[nH]1)Nc1ccc(F)c(F)c1	-10%	-21%	-22%	-10	79µM*	-8%
Cc1cccc(NC2=C(NCCO)C(=O)c3ccccc3C2=O)c1	7%	32µM*	-5%	29	25%	12%
O=C(O)c1ccc(NC2=C(N3CCOCC3)C(=O)c3ccccc3C2=O)cc1	-7%	28µM*	1%	26	-20%	-12%
COc1ccc(-c2csc(C3=C(O)CN(Cc4ccc(Cl)cc4)C3=N)n2)cc1OC	4%	-16%	3%	-4	-2%	6%
c1coc(-c2nnc(-c3ccco3)nn2)c1	-5%	25µM*	17%	49	?	9%
COc1ccc2c3c(cccc13)C(=O)CC2	100µM*	?	125%	8	222%	112µM*
O=C(ON=C1CCCC1)c1ccc(Br)cc1	.	.	.	3	.	.
Cc1nn(CCc2nn[nH]n2)c2nc(-c3ccc(Br)cc3)cc(C(F)(F)F)c12	-14%	-12%	32µM*	-8	-28%	-20%
C#CCOCCOCCOCCNc1nc(N2CCN(C(=O)CCCCCCCCCCNC(=O)Cn3cc(C[C@@H](C)O)nn3)CC2)nc(N2CCN(C(=O)CCCCCCCCCCNC(=O)[C@@H]([C@H](C)CC)n3cc(CCCCCN)nn3)CC2)n1	19%	?	-28%	7	50µM*	16%
C=CCN1C(=O)/C(=C/c2ccc(O)c(OC)c2)S/C1=N/c1nccs1	23%	?	-11%	-2	-24%	1%
COc1ccc(/C(O)=C/C(=O)C(=O)NNC(=O)C(O)(c2ccccc2)c2ccccc2)cc1	7%	-17%	1%	5	40µM*	3%
O=c1[nH]c2ccccc2nc1/C=C(\O)c1cccs1	100µM*	16µM*	26%	-9	16%	?
O=C(CNC(=O)c1ccc(Cl)cc1Cl)OCC(=O)N1CCCC1=O	-5%	-17%	13%	-2	3%	7%
O=[N+]([O-])c1cccc(-c2n[nH]c(=S)n2-c2ccc(Br)cc2)c1	-1%	-6%	-3%	-32*	0%	6%
O=C(O)c1ccc(Cl)c(S(=O)(=O)NC(Cc2c[nH]c3ccccc23)C(=O)O)c1 (stereo unspecified)	3%	-12%	6%	-4	-7%	12%
CC(C)(C)c1ccc(Cn2nc(C(=O)O)c3ccccc3c2=O)cc1	.	.	.	5	.	.
O=C(Nc1ccc(C(=O)O)cc1)/C(=C\C=C\c1ccccc1)NC(=O)c1ccc(Br)cc1	3%	+	?	-8	-24%	6%
COc1cccc(N(Cc2nnc3n2CCCCC3)C(=O)Nc2cccc(Cl)c2)c1	.	-10%	.	5	.	.
COc1ccc2c(c1OC)C(=O)OC2	7%	-2%	0%	2	-11%	2%
COc1cccc2cc(C(=O)OCC(=O)NCc3ccc4c(c3)OCO4)c(=O)oc12	-7%	-23%	5%	6	17%	-7%
Oc1ccc(Br)cc1C=Nc1cccn2cc(-c3ccccc3)nc12	2%	-2%	79µM*	5	0%	-17%
CCn1c(SCc2ccccc2Cl)nnc1-c1ccco1	.	.	.	-7	.	.
COc1ccccc1NC(=O)CSC1=Nc2ccccc2C2=NC(CCC(=O)NCc3ccco3)C(=O)N12 (stereo unspecified)	.	?	.	1	.	.
CCCCCCCCN1[C@@H](CC(=O)OC)c2cc(F)ccc2S1(=O)=O	-27%	-26%	?	5	-26%	-3%
SMILES	EPAC1 ag	USP1 inh	EPAC2 antagonist	LDHA block	EPAC1 antagonist	EPAC2 ag
O=c1c2ccccc2ncn1-c1ccc(Cl)cc1Cl	14%	-18%	?	-10	-1%	15%
O=C(O)CCCNc1cc(N2CCN(C(=O)c3ccco3)CC2)c2noc3c2c1C(=O)c1ccccc1-3	?	28µM*	15%	2	36%	?
Cc1ccc(S(=O)(=O)NN2C(=O)/C(=C\c3ccc(Cl)cc3)SC2=S)cc1	-4%	-6%	-21%	-9	?	-2%
Cc1oc2c(c1C(=O)c1ccccc1)C(=O)C(=O)c1ccccc1-2	24%	13µM*	?	33	?	6%
O=C(N/N=C/c1ccc(-c2ccc(S(=O)(=O)Nc3ncccn3)cc2)o1)c1cc2ccccc2cc1O	-1%	?	-12%	-46*	13µM*	1%
CCNc1cccc2c1C(=O)N(C)C2=O	?	16µM*	27%	-1	18%	?
C=CCOc1ccc(/C=C2\SC(=S)N(NS(=O)(=O)c3ccc(C)cc3)C2=O)cc1	-5%	?	-26%	-7	50µM*	-8%
CCN(CC)C(=O)Cn1c(C)c(/C=C/c2cc[n+](C)cc2)c2ccccc21	18%	25µM*	27%	2	5%	?
CCCNc1c(NC(=O)Cc2ccc(OC)c(OC)c2)c(=O)oc2ccccc12	.	.	.	-3	.	.
Oc1cccc(/C=N/NC(=S)Nc2cccnc2)c1O	-7%	-21%	9%	18	11µM*	4%
COc1ccccc1CNC(=O)COC(=O)/C=C/c1ccc2c(c1)OCO2	-9%	-11%	4%	0	8%	-5%
COc1ccc2cc(C(=O)NC3CCN(Cc4ccccc4)C3)c(C)nc2c1 (stereo unspecified)	.	.	.	1	.	.
O=C1C=C(c2c(O)ccc3ccccc23)c2ccccc2C1=O	15%	28µM*	?	45	35µM*	29%
CCCn1c(-n2nc(C)c(C)c2C)nc2c1c(=O)n(CCN1CCCCC1)c(=O)n2C	.	.	.	2	.	.
CCc1ccccc1Nc1nn2c(=O)c3ccc(C(=O)NCc4cccs4)cc3nc2s1	.	-11%	.	-9	.	.
CCCNC(=O)NC(=O)CN1CCC(C)CC1	.	.	.	-5	.	.
O=[N+]([O-])c1ccc(C=Nc2cccc3ccccc23)s1	5%	14µM*	1%	42	-19%	8%
CCN1CC=C2C(C#N)=C(N)C(C#N)(C#N)C(CCc3ccccc3)C2C1 (stereo unspecified)	100µM*	22µM*	45µM*	22	?	50µM*
O=[N+]([O-])c1cc(Br)c(O)c(/C=N/Nc2nnnn2-c2cccc3ccccc23)c1	-1%	-27%	-16%	-37*	?	-6%
Cc1nn(CC(=O)N(C)Cc2ccccc2C(F)(F)F)c(=O)c2ccccc12	.	.	.	1	.	.

Compound activity (PubChem)
